In the supplement of paper PMC11732987, “Enantioselective OTUD7B fragment discovery through chemoproteomics screening and high-throughput optimisation” (Communications Chemistry, 2025):

Columns and labels:
Assay in all cases: log2 ratio of Biotin-Ahx-Ub-VS probe labelling (fragment/DMSO); higher = less target engagement (more negative = stronger competition), active = hit call of the paper (q ≤ 0.05, log2 ratio ≤ -1)
Details in all cases: compound concentration: 200 uM; treatment time: 3 h
ALG13 = molecular target: T1, ALG13 (UniProt Q9NP73)
T1 sequence (whole entry): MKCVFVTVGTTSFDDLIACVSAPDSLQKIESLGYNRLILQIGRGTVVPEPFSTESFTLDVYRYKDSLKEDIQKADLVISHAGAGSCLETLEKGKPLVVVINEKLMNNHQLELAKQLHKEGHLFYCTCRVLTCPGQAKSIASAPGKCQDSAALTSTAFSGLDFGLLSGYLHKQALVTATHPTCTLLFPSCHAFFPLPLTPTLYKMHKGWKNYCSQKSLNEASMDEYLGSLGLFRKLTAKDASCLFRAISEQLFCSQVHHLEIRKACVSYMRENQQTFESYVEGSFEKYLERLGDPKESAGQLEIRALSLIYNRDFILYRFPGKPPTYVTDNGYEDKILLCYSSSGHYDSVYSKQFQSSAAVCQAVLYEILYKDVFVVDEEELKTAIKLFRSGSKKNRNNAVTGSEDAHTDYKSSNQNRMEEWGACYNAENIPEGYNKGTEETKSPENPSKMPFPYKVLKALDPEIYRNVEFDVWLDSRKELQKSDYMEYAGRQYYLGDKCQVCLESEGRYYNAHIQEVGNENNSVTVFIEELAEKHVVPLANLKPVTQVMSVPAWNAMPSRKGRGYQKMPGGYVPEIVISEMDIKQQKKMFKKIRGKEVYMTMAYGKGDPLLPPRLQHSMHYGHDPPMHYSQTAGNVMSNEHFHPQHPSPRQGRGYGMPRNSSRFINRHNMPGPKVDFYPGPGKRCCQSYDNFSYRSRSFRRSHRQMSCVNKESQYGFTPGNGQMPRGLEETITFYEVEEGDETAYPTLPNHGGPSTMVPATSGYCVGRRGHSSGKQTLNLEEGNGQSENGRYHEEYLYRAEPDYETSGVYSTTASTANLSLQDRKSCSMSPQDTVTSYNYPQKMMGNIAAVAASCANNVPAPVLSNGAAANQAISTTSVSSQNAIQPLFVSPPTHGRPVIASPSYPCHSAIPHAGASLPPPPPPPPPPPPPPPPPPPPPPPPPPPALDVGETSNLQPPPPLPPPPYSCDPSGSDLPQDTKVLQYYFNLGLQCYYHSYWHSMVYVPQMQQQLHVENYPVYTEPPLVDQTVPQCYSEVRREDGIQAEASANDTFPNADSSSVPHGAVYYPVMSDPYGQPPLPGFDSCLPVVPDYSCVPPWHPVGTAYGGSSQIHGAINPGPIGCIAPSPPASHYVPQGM
Outline: (§1)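 Global-median-normalised Spectronaut label-free quantities were compared by unpaired t-test, and values are average log2 ratios of fragment over vehicle. Only proteins with ≥2 unique peptides were used. HEK293T lysate (495 µg per sample) was treated in triplicate with fragment at 200 µM or vehicle for 3 h and then with Biotin-Ahx-Ub-VS at 0.5 µM final for 1 h. Labelled DUBs were then NeutrAvidin-enriched, digested with LysC and trypsin, and run by diaPASEF LC-MS/MS.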

ATXN3 = ATXN3 (UniProt P54252)
Outline: as §1

BAP1 = molecular target: T2, BAP1 (UniProt Q92560)
T2 sequence (whole entry): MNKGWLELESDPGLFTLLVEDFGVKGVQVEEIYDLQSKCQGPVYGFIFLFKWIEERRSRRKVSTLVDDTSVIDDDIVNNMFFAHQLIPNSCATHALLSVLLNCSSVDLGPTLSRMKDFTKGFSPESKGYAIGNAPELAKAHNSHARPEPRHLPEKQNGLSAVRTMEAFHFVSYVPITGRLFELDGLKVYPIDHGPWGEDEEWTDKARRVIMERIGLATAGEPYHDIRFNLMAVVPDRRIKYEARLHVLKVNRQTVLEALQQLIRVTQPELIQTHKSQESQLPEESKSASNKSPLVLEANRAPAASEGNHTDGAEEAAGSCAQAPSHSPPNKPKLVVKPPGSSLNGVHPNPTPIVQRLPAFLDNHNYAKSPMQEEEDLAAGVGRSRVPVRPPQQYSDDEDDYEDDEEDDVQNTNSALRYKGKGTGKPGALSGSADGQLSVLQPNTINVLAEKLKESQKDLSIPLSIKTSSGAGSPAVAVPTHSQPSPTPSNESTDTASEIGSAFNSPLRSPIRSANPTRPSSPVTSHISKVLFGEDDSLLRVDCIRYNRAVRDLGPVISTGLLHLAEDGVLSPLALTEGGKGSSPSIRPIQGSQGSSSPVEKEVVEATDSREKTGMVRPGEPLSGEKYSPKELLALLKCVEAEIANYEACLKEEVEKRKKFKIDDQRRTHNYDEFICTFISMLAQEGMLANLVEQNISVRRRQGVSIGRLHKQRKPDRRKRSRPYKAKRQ
Outline: as §1

EIF3F = EIF3F (UniProt O00303)
Outline: as §1

EIF3H = EIF3H (UniProt O15372)
Outline: as §1

FAM105A = molecular target: T3, FAM105A (UniProt Q9NUU6)
T3 sequence (whole entry): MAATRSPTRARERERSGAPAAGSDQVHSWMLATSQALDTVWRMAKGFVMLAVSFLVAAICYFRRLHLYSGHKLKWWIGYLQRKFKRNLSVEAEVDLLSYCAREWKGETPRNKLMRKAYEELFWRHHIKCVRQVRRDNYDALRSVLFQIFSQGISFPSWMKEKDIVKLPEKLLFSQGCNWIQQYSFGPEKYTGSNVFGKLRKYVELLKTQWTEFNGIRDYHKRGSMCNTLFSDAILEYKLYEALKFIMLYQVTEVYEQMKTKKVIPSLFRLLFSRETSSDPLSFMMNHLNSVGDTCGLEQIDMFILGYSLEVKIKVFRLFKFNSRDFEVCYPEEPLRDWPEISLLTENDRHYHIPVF
Outline: as §1

OTUB1 = OTUB1 (UniProt Q96FW1)
Outline: as §1

OTUD4 = molecular target: T4, OTUD4 (UniProt Q01804)
T4 sequence (whole entry): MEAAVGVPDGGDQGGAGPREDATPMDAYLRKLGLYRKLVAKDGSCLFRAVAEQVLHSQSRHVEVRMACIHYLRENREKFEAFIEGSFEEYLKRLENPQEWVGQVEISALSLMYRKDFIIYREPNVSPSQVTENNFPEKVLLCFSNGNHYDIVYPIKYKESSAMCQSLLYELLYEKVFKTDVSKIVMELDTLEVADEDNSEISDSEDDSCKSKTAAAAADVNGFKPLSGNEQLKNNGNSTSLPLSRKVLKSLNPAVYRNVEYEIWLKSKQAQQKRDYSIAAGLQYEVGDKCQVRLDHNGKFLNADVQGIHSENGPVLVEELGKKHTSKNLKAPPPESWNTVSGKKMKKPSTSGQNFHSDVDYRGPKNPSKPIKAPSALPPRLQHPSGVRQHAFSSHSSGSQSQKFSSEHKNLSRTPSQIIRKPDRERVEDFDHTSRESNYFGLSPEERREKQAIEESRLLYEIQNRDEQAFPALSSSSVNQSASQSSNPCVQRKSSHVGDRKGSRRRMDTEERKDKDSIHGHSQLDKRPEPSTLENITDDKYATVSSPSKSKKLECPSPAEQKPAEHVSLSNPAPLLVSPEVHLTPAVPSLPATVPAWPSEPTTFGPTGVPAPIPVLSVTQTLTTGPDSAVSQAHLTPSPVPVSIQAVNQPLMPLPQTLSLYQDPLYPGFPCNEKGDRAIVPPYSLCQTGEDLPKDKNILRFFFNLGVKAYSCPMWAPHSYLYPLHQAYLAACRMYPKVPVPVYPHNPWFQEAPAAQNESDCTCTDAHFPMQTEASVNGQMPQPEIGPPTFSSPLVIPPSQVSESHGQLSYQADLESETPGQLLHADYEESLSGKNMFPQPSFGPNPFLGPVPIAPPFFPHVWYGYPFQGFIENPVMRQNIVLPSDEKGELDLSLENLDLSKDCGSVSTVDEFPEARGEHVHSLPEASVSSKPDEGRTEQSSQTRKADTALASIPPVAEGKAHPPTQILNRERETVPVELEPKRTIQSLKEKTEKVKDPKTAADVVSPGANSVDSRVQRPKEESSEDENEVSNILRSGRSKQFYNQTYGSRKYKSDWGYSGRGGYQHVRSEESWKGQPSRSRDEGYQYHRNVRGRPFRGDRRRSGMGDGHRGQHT
Outline: as §1

OTUD5 = molecular target: T5, OTUD5 (UniProt Q96G74)
T5 sequence (whole entry): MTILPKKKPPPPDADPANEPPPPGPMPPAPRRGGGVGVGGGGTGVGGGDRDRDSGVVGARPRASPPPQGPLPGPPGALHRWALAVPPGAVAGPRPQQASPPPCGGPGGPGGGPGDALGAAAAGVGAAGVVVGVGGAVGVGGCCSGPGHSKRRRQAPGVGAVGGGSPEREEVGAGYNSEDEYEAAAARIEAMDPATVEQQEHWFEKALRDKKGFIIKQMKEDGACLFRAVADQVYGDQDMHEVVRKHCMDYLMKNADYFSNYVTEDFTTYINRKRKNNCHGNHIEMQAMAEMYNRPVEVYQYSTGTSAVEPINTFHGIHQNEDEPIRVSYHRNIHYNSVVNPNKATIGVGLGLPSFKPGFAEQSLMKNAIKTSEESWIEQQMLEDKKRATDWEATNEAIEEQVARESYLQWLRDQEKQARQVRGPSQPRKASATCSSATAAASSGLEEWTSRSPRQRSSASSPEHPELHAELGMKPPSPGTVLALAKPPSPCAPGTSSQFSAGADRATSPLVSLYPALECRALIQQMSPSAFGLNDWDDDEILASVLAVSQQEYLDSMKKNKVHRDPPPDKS
Outline: as §1

Measured: log2 ratio of Biotin-Ahx-Ub-VS probe labelling

EIF3H, sequence (O15372 whole entry): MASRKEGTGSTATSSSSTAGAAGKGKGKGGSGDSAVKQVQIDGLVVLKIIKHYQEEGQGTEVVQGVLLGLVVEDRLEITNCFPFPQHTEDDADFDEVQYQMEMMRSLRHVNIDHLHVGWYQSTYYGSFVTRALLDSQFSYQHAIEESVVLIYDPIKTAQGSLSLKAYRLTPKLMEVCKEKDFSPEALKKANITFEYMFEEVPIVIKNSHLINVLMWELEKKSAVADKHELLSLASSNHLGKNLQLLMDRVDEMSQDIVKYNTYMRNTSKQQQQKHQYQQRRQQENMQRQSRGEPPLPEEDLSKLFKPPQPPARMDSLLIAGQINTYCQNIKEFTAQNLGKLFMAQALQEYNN
OTUB1, sequence (Q96FW1 whole entry): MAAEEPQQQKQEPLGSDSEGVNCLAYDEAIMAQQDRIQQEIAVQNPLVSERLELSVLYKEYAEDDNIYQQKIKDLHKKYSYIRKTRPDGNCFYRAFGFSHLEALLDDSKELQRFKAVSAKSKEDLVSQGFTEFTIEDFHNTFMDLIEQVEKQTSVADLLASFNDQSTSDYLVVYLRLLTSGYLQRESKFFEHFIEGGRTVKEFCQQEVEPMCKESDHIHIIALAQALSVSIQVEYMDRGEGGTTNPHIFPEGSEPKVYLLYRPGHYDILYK
EIF3F, sequence (O00303 whole entry): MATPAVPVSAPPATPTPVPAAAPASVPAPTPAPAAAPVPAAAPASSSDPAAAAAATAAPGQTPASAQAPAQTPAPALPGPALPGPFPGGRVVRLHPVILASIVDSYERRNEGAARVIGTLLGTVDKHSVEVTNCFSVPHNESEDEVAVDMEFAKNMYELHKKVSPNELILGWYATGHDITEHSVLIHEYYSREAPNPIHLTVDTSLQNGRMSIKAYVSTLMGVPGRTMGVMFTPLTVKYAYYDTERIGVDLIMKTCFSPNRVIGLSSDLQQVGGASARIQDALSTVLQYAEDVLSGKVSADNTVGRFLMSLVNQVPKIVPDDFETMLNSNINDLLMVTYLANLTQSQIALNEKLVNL
ATXN3, sequence (P54252 whole entry): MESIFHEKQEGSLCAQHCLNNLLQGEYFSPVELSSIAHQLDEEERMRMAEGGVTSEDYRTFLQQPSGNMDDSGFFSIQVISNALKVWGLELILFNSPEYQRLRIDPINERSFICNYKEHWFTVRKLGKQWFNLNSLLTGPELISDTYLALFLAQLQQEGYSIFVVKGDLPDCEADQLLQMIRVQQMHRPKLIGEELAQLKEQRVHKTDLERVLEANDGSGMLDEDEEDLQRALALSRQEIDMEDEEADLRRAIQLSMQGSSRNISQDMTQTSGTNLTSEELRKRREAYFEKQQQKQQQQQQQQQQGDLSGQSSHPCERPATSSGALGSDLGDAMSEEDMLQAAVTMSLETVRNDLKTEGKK

Cc1ccc(CNC(=O)CCl)nc1C.Cl
active: BAP1 -1.57
inactive: ALG13 -0.419 | ATXN3 -0.055 | EIF3F -0.526 | EIF3H 0.278 | FAM105A -0.225 | OTUB1 -0.192 | OTUD4 -0.29 | OTUD5 -0.221
